Test results taken from PubChem BioAssay (EPA / NIEHS).
The source made the active and inactive calls. Rule for the calls: active = hit-call score of the fitted dose curve at least 0.9, where 1 is the maximum; inactive = score below 0.9.

experiment: Tanguay_ZF_120hpf_AXIS: Oregon State University Tanguay Lab 120 Hour Post-fertilization zebrafish Assay for Axial Malformation (AID 2284398)
In short: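 Dechorionated 5D wild-type zebrafish embryos exposed statically, one per well, from 6 to 120 hpf at 28C, 0.64% DMSO. Axial malformation scored as present/absent by brightfield microscopy at 120 hpf; dead embryos not scored.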

Question: Which AC50 does the source give for `CN(CCO)S(=O)(=O)C(F)(F)C(F)(F)C(F)(F)C(F)(F)C(F)(F)C(F)(F)C(F)(F)C(F)(F)F` here?
Answer: The AC50 was 29.6 µM (active).

Question: For `O=P(O)(O)CCC(F)(F)C(F)(F)C(F)(F)C(F)(F)C(F)(F)C(F)(F)C(F)(F)C(F)(F)F`, which outcome is on record?
Answer: Its outcome is “inactive”.

Question: For `O=C(O)C(F)(F)OC(F)(F)C(F)(F)OC(F)(F)C(F)(F)OC(F)(F)C(F)(F)C(F)(F)C(F)(F)F`, which outcome is on record?
Answer: The outcome was “inactive”.

Question: For `OCC(F)(F)C(F)(F)C(F)(F)C(F)(F)C(F)(F)C(F)(F)C(F)(F)C(F)(F)C(F)(F)C(F)(F)C(F)(F)F`, which outcome is on record?
Answer: The outcome was “inactive”.

Question: Which outcome does the source give for `C=CC(=O)OCCC(F)(F)C(F)(F)C(F)(F)C(F)(F)C(F)(F)C(F)(F)C(F)(F)C(F)(F)F` here?
Answer: The outcome was “inactive”.

Question: With `O=C(O)CCC(F)(F)C(F)(F)C(F)(F)C(F)(F)C(F)(F)F` as the molecule, how does the outcome read?
Answer: The outcome was “inactive”.

Question: Which outcome does the source give for `O=C(CC(=O)C(F)(F)C(F)(F)C(F)(F)F)c1cccs1` here?
Answer: The outcome was “inactive”.

Question: For `O=P(O)(O)CCC(F)(F)C(F)(F)C(F)(F)C(F)(F)C(F)(F)C(F)(F)F`, which outcome is on record?
Answer: The outcome was “inactive”.
